Conditions in all cases: mRNA level, 48 h; actives raise or lower the signal
Read-out in experiment [1]: Cytochrome P450 7A1 (Homo sapiens) (UniProt P22680)
Nature of the experiment: LTEA_HepaRG_CYP7A1: Life Technologies and Expression Analysis (LTEA) Assay for Cytochrome P450 7A1 (CYP7A1) using HepaRG (AID 2283496). A digest of the protocol: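 HepaRG cells plated 48 h, then switched to serum-free induction medium and exposed in duplicate for 48 h to 8-point half-log series from 100 uM in 0.5% DMSO. CYP7A1 mRNA by qRT-PCR (TaqMan), normalized to ACTB/GAPDH/POLR2A; bidirectional fit versus DMSO.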

Read-out in experiment [2]: Glutathione S-Transferase (GSTA2), GSTA2 (gene 2939)
Description: LTEA_HepaRG_GSTA2: Life Technologies and Expression Analysis (LTEA) Assay for Glutathione S-Transferase (GSTA2) using HepaRG (AID 2283497). In short, it runs like this: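 Human HepaRG cells, plated 48 h, then exposed in serum-free induction medium for 48 h to eight half-log concentrations up to 100 uM in 0.5% DMSO, duplicate. GSTA2 mRNA by qRT-PCR, normalized to ACTB/GAPDH/POLR2A; bidirectional fit versus DMSO.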

Read-out in experiment [3]: growth arrest and DNA damage 45 (GADD45G), GADD45G (gene 10912)
Nature of the experiment: LTEA_HepaRG_GADD45G: Life Technologies and Expression Analysis (LTEA) Assay for growth arrest and DNA damage 45 (GADD45G) using HepaRG (AID 2283499). In short, it runs like this: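 Differentiated human HepaRG cells in serum-free induction medium were exposed for 48 h to 8 half-log concentrations up to 100 uM in 0.5% DMSO, in duplicate. GADD45G mRNA was measured by TaqMan qRT-PCR, normalised to ACTB, GAPDH and POLR2A, and fitted bidirectionally against DMSO.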

Read-out in experiment [4]: Glutamate-cysteine ligase regulatory (GCLM), GCLM (gene 2730)
Description: LTEA_HepaRG_GCLM: Life Technologies and Expression Analysis (LTEA) Assay for Glutamate-cysteine ligase regulatory (GCLM) using HepaRG (AID 2283500). In short, it runs like this: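 Differentiated HepaRG cells exposed 48 h in serum-free induction medium to eight half-log concentrations up to 100 uM (0.5% DMSO). GCLM mRNA by TaqMan qRT-PCR, normalized to ACTB, GAPDH and POLR2A; bidirectional fit versus DMSO.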

Read-out in experiment [5]: Heat shock 70 kDa protein 1 (HSPA1A), gene 3303
Nature of the experiment: LTEA_HepaRG_HSPA1A: Life Technologies and Expression Analysis (LTEA) Assay for Heat shock 70 kDa protein 1 (HSPA1A) using HepaRG (AID 2283502). A digest of the protocol:
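Human HepaRG cells in serum-free induction medium were exposed in duplicate for 48 h to 8 half-log concentrations, highest 100 uM, in 0.5% DMSO. HSPA1A mRNA read by TaqMan qRT-PCR, normalized to ACTB, GAPDH, POLR2A, fitted bidirectionally against DMSO.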

Read-out in experiment [6]: Hypoxia-inducible factor 1-alpha (Homo sapiens) (UniProt Q16665)
Description: LTEA_HepaRG_HIF1A: Life Technologies and Expression Analysis (LTEA) Assay for Hypoxia-inducible factor 1 (HIF1A) Trancription factor using HepaRG (AID 2283503). A digest of the protocol: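 Differentiated HepaRG cells in serum-free induction medium exposed 48 h, in duplicate, to 8-point half-log series from 100 uM in 0.5% DMSO. HIF1A mRNA measured by TaqMan qRT-PCR, normalized to ACTB/GAPDH/POLR2A, fitted bidirectionally versus DMSO.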

Read-out in experiment [7]: 3-Hydroxy-3-Methylglutaryl-CoA Synthase 2 (HMGCS2), HMGCS2 (gene 3158)
Nature of the experiment: LTEA_HepaRG_HMGCS2: Life Technologies and Expression Analysis (LTEA) Assay for 3-Hydroxy-3-Methylglutaryl-CoA Synthase 2 (HMGCS2) using HepaRG (AID 2283504). A digest of the protocol:
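Differentiated human HepaRG cells were exposed in duplicate for 48 h in serum-free induction medium to eight concentrations (top 100 uM, half-log steps, 0.5% DMSO). HMGCS2 mRNA was quantified by TaqMan qRT-PCR, normalised to ACTB, GAPDH and POLR2A, then fitted bidirectionally against DMSO.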

Read-out in a further experiment: HGF (gene 3082)
Description: LTEA_HepaRG_HGF: Life Technologies and Expression Analysis (LTEA) Assay for Hepatocyte Growth Facto (HGF) using HepaRG (AID 2283505). A digest of the protocol: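 Differentiated human HepaRG cells in serum-free induction medium were exposed in duplicate for 48 h to eight concentrations (top 100 uM, half-log steps, 0.5% DMSO). HGF mRNA was quantified by qRT-PCR, normalized to ACTB, GAPDH and POLR2A.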

Read-out in experiment [8]: Insulin Like Growth Factor 1 (IGF1), IGF1 (gene 3479)
Description: LTEA_HepaRG_IGF1: Life Technologies and Expression Analysis (LTEA) Assay for Insulin Like Growth Factor 1 (IGF1) using HepaRG (AID 2283506). A digest of the protocol:
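Differentiated HepaRG cells in serum-free induction medium, exposed 48 h in duplicate to 8 half-log concentrations up to 100 uM in 0.5% DMSO. IGF1 mRNA by Fluidigm qRT-PCR, normalised to ACTB, GAPDH and POLR2A.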

Read-out in experiment [9]: Intercellular Adhesion Molecule 1 (ICAM1), ICAM1 (gene 3383)
Description: LTEA_HepaRG_ICAM1: Life Technologies and Expression Analysis (LTEA) Assay for Intercellular Adhesion Molecule 1 (ICAM1) using HepaRG (AID 2283507). A digest of the protocol:
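Differentiated HepaRG cells in serum-free induction medium were exposed in duplicate for 48 h to eight half-log concentrations up to 100 uM in 0.5% DMSO. Transcript levels were measured by qRT-PCR normalized to ACTB, GAPDH and POLR2A; bidirectional fits relative to DMSO.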

Read-out in experiment [10]: Insulin-like growth factor-binding protein 1 (IGFBP1), IGFBP1 (gene 3484)
Nature of the experiment: LTEA_HepaRG_IGFBP1: Life Technologies and Expression Analysis (LTEA) Assay for Insulin-like growth factor-binding protein 1 (IGFBP1) using HepaRG (AID 2283508). A digest of the protocol: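 Differentiated human HepaRG cells in serum-free induction medium were exposed in duplicate for 48 h to eight concentrations, top 100 uM with half-log dilutions, in 0.5% DMSO. Transcript levels came from qRT-PCR normalised to ACTB, GAPDH and POLR2A, fitted bidirectionally against DMSO.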

Read-out in experiment [11]: Interleukin 6 (IL6), IL6 (gene 3569)
Description: LTEA_HepaRG_IL6: Life Technologies and Expression Analysis (LTEA) Assay for Interleukin 6 (IL6) using HepaRG (AID 2283509). In short, it runs like this:
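Differentiated human HepaRG cells, plated 48 h then switched to serum-free induction medium, were exposed in duplicate for 48 h to eight half-log concentrations up to 100 uM in 0.5% DMSO. IL6 mRNA measured by qRT-PCR, normalized to ACTB/GAPDH/POLR2A.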

Read-out in experiment [12]: Interleukin 6 Receptor (IL6R), IL6R (gene 3570)
Description: LTEA_HepaRG_IL6R: Life Technologies and Expression Analysis (LTEA) Assay for Interleukin 6 Receptor (IL6R) using HepaRG (AID 2283510). In short, it runs like this: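 Differentiated HepaRG cells, plated 48 h, then exposed in duplicate for 48 h in serum-free induction medium to 8 half-log concentrations (top 100 uM, 0.5% DMSO). IL6R mRNA measured by TaqMan qRT-PCR, normalized to ACTB/GAPDH/POLR2A; bidirectional fit vs DMSO.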

Read-out in experiment [13]: Potassium channel subfamily K member 1 (KCNK1), KCNK1 (gene 3775)
Nature of the experiment: LTEA_HepaRG_KCNK1: Life Technologies and Expression Analysis (LTEA) Assay for Potassium channel subfamily K member 1 (KCNK1) using HepaRG (AID 2283511). A digest of the protocol:
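Differentiated human HepaRG cells in serum-free induction medium were exposed in duplicate for 48 h to 8 half-log concentrations up to 100 uM in 0.5% DMSO. KCNK1 mRNA was measured by TaqMan qRT-PCR, normalized to ACTB, GAPDH and POLR2A, and fitted bidirectionally versus DMSO.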

Read-out in experiment [14]: Keratin 19 (KRT19), KRT19 (gene 3880)
Nature of the experiment: LTEA_HepaRG_KRT19: Life Technologies and Expression Analysis (LTEA) Assay for Keratin 19 (KRT19) using HepaRG (AID 2283512). In short, it runs like this:
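Differentiated human HepaRG cells, plated 48 h, were exposed in duplicate for 48 h in serum-free induction medium to eight half-log concentrations up to 100 uM in 0.5% DMSO. KRT19 mRNA was quantified by qRT-PCR, normalized to ACTB, GAPDH and POLR2A, and fitted bidirectionally versus DMSO.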

Read-out in experiment [15]: JUN Transcription Factor, JUN (gene 3725)
Nature of the experiment: LTEA_HepaRG_JUN: Life Technologies and Expression Analysis (LTEA) Assay for JUN Transcription Factor using HepaRG (AID 2283513). A digest of the protocol: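 HepaRG cells, 48 h post-plating, exposed 48 h in serum-free induction medium to 8-point half-log series (top 100 uM, 0.5% DMSO), duplicate; mRNA by qRT-PCR (TaqMan, Fluidigm), normalized to ACTB/GAPDH/POLR2A; bidirectional fit vs DMSO.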

Read-out in experiment [16]: Lipoprotein lipase (LPL), LPL (gene 4023)
Description: LTEA_HepaRG_LPL: Life Technologies and Expression Analysis (LTEA) Assay for Lipoprotein lipase (LPL) using HepaRG (AID 2283515). In short, it runs like this: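 Differentiated human HepaRG cells in serum-free induction medium were exposed in duplicate for 48 h to eight half-log concentrations (top 100 uM) in 0.5% DMSO. LPL mRNA was quantified by TaqMan qRT-PCR, normalized to ACTB, GAPDH and POLR2A.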

Read-out in experiment [17]: Glutathione S-transferase M3 (GSTM3), GSTM3 (gene 2947)
Nature of the experiment: LTEA_HepaRG_GSTM3: Life Technologies and Expression Analysis (LTEA) Assay for Glutathione S-transferase M3 (GSTM3) using HepaRG (AID 2283501). A digest of the protocol:
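Differentiated HepaRG cells in serum-free induction medium were exposed in duplicate for 48 h to 8 half-log concentrations up to 100 uM in 0.5% DMSO. GSTM3 mRNA was measured by TaqMan qRT-PCR, normalized to ACTB/GAPDH/POLR2A, and fitted bidirectionally versus DMSO.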

Read-out in experiment [18]: Lipase C (LIPC), LIPC (gene 3990)
Nature of the experiment: LTEA_HepaRG_LIPC: Life Technologies and Expression Analysis (LTEA) Assay for Lipase C (LIPC) using HepaRG (AID 2283514). In short, it runs like this: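 Differentiated human HepaRG cells in serum-free induction medium were exposed in duplicate for 48 h to eight concentrations (top 100 uM, half-log steps, 0.5% DMSO). LIPC mRNA was quantified by TaqMan qRT-PCR, normalized to ACTB, GAPDH and POLR2A, with bidirectional fitting versus DMSO.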

Calls of active or inactive are those of the source. The calls were made as follows: active = hit-call score of the fitted dose curve at least 0.9, where 1 is the maximum; inactive = score below 0.9.

Sequence of Hypoxia-inducible factor 1-alpha (Homo sapiens) (Q16665 whole entry, looked up): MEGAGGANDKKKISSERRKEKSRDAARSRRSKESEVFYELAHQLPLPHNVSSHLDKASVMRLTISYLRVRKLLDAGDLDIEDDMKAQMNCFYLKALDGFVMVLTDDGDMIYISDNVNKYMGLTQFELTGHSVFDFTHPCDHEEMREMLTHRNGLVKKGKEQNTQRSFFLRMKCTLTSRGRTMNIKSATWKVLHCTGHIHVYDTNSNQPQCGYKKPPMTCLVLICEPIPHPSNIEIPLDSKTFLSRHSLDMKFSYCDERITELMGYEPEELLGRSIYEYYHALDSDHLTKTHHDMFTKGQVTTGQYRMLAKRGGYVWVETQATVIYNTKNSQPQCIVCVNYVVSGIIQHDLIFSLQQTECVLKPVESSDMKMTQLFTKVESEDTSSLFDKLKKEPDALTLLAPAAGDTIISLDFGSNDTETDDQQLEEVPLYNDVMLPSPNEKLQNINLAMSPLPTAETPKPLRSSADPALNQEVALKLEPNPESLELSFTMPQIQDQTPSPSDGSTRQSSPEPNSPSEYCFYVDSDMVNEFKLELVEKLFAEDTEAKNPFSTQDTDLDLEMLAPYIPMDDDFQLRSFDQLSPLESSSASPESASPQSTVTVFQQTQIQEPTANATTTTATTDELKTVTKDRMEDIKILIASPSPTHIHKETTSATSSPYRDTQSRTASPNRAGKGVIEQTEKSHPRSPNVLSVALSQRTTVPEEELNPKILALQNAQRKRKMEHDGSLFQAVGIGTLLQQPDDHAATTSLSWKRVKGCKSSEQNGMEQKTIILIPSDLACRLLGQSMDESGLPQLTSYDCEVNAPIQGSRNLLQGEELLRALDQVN

On to `C=C(C)[C@H]1Cc2c(ccc3c2O[C@@H]2COc4cc(OC)c(OC)cc4[C@@H]2C3=O)O1`, for which the AC50 (commonly the concentration at which the activity in the assay is half-maximal) in [1] is 3.69 µM (active); in experiment [2] it was 3 µM (active); in [3], 1.18 µM (active); in experiment [4], 2.57 µM (active); in experiment [5], 28.9 µM (active); in [6] it was 23.8 µM (active). In addition, the AC50 in experiment [7] was 1.7 µM (active); in the experiment with HGF (gene 3082), 22.8 µM (active); in experiment [8], 1.03 µM (active); in experiment [9], 2.14 µM (active); in experiment [10], 2.9 µM (active); in experiment [11] it was 1.44 µM (active). The AC50 in [13] is 16.6 µM (active); in [14], 0.654 µM (active); in experiment [15], 17.8 µM (active); in experiment [16], 2.16 µM (active). The outcome in experiment [12] was inactive.

For the compound `Nc1nc(N)nc(NC2CC2)n1`, the compound was called inactive in [1], in experiment [2], in experiment [3], in [4], in [17] and in experiment [5]. The compound was called inactive (in [6]; in experiment [7]; with HGF (gene 3082); in [8]; in experiment [9]; in experiment [10]). Further, the result in experiment [11], in [12], in experiment [13], in experiment [14], in experiment [15] and in experiment [16] was inactive.

Regarding `CC(Oc1cccc(Cl)c1)C(=O)O` (centres undefined), the compound was classed as inactive in experiment [1], in experiment [2], in experiment [3], in [4], in experiment [17] and in experiment [6]. Besides, the compound was called inactive (in experiment [7]; in the experiment with HGF (gene 3082); in experiment [9]; in experiment [10]; in experiment [11]; in experiment [12]). Also, the compound was called inactive in [13], in experiment [14], in [15], in experiment [18] and in experiment [16].

With `CCC(=O)Nc1ccc(Cl)c(Cl)c1`, the compound was called inactive (in experiment [1]; in experiment [3]; in experiment [5]; in experiment [6]; in experiment [7]; with HGF (gene 3082)). The compound was called inactive in experiment [8], in experiment [9], in experiment [11], in [12], in [13] and in experiment [15]. Also, in experiment [16], the call was inactive. Also, the concentration at half-maximal activity (AC50) in experiment [2] is 72.5 µM (active); in experiment [4], 50 µM (active); in experiment [10], 50 µM (active); in experiment [14], 41.4 µM (active).

These data come from PubChem BioAssay (EPA / NIEHS).
